For the experiment, the target named is furin, P09958. Put plainly: furin cleavage Z-score vs untreated control; higher = more cleavage, active = 3.5 or more, inactive = 1 or less, 8 variable residues between constant flanks. The procedure, abridged:
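Purified furin cleaved 8-mer peptides that were fused to a cDNA oligonucleotide and held on magnetic beads by their N-terminus. Each 0.01 ml reaction used a 1:10 enzyme:substrate ratio in 50 mM HEPES pH 7.5 with CaCl2 and NaCl and ran 7.5, 15 or 30 min. Released DNA was adapter-tagged by PCR and sequenced, and read counts gave abundance. The cleavage Z-score came from log counts against furin-free reactions, lowess-adjusted and scaled by median absolute deviation.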

From the supplement of paper PMC3545927 come the findings set out here.

This is one part of the list. The hit rate among all sequences tested is not known here.

furin, P09958, sequence (P09958 whole entry, the tested form may be a part): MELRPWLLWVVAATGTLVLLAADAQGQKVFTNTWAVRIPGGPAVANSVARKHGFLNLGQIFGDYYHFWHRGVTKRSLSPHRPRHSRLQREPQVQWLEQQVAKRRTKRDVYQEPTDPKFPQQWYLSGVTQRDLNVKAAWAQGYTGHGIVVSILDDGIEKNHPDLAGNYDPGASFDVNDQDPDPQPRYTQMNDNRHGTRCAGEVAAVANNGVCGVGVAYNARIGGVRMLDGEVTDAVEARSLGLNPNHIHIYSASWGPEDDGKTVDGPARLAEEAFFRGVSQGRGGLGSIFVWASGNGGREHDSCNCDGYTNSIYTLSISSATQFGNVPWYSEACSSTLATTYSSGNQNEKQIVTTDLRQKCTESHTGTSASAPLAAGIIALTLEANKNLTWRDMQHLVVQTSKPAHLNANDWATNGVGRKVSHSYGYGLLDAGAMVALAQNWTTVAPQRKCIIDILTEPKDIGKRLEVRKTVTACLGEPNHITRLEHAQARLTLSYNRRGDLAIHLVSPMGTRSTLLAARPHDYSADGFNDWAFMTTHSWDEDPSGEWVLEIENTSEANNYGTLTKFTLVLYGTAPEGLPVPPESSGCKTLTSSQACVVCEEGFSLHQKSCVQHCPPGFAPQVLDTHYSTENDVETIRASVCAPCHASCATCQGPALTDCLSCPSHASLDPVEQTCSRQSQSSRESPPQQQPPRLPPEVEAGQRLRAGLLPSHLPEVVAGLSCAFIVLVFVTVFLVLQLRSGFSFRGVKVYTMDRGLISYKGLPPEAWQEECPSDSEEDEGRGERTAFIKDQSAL

B1: FS-1767 (peptide)
chain: CARQIRYSVPAGNASASA
Consider B1, for which the “furin cleavage Z-score” value (7.5 min) was 0.304 (inactive), the “furin cleavage Z-score” value (15 min) was 0.942 (inactive) and the “furin cleavage Z-score” value (30 min) is -0.474 (inactive).

B2: HC583 (peptide)
chain: CAWLQYFLTRAGNASASA
B2: the “furin cleavage Z-score” value reads like this: (7.5 min) -0.459 (inactive); (15 min) -0.712 (inactive); (30 min) -0.977 (inactive).

B3: HC516 (peptide)
chain: CASWAIKWEYAGNASASA
For the sequence B3, the “furin cleavage Z-score” value by setting is: (7.5 min) -0.904 (inactive); (15 min) -1.39 (inactive); (30 min) 0.896 (inactive).

B4: FS-2539 (peptide)
chain: CAETKRSINEAGNASASA
For B4, the “furin cleavage Z-score” value reads like this: (7.5 min) -1.27 (inactive); (15 min) -0.817 (inactive); (30 min) -0.177 (inactive).

B5: FS-2346 (peptide)
chain: CARKRRDTGGAGNASASA
Turning to B5, the “furin cleavage Z-score” value is 5.14 (active) (7.5 min), 4.44 (active) (15 min) and 2.79 (30 min).

B6: FS-2412 (peptide)
chain: CARDQRDKDGAGNASASA
With B6, the “furin cleavage Z-score” value reads like this: (7.5 min) 0.132 (inactive); (15 min) -0.98 (inactive); (30 min) -1.37 (inactive).

B7: FS-2272 (peptide)
chain: CARKRRSKSRAGNASASA
As to B7, the “furin cleavage Z-score” value (7.5 min) is 5.87 (active), the “furin cleavage Z-score” value (15 min) was 6.56 (active) and the “furin cleavage Z-score” value (30 min) was 5.23 (active).

B8: FS-1858 (peptide)
chain: CARKRRSQDGAGNASASA
With B8, the “furin cleavage Z-score” value is, setting by setting: (7.5 min) 8.67 (active); (15 min) 10.1 (active); (30 min) 6.23 (active).

B9: FS-1709 (peptide)
chain: CARGLRSIMEAGNASASA
For the sequence B9, the “furin cleavage Z-score” value runs as follows: (7.5 min) -0.826 (inactive); (15 min) 0.557 (inactive); (30 min) 1.78.

B10: FS-2411 (peptide)
chain: CARAVRSINEAGNASASA
With B10, the “furin cleavage Z-score” value is 6.03 (active) (7.5 min), 6.9 (active) (15 min) and 7.81 (active) (30 min).

B11: HC1938 (peptide)
chain: CATTPCSGSTAGNASASA
Take B11: the “furin cleavage Z-score” value (7.5 min) was -0.179 (inactive), the “furin cleavage Z-score” value (15 min) was -0.988 (inactive) and the “furin cleavage Z-score” value (30 min) is -0.748 (inactive).

B12: HC153 (peptide)
chain: CAEVVTETWVAGNASASA
For the sequence B12, the “furin cleavage Z-score” value runs as follows: (7.5 min) -0.809 (inactive); (15 min) -0.763 (inactive); (30 min) -1.97 (inactive).

B13: HC240 (peptide)
chain: CAEDGVNYATAGNASASA
Regarding B13, the “furin cleavage Z-score” value was -0.763 (inactive) (7.5 min), -1.25 (inactive) (15 min) and -0.298 (inactive) (30 min).

B14: FS-2248 (peptide)
chain: CAKTRRSVDGAGNASASA
As to B14, the “furin cleavage Z-score” value runs as follows: (7.5 min) 6.46 (active); (15 min) 7.09 (active); (30 min) 5.86 (active).

B15: FS-739 (peptide)
chain: CAYPVREKKDAGNASASA
Turning to B15, the “furin cleavage Z-score” value reads like this: (7.5 min) -0.917 (inactive); (15 min) 0.614 (inactive); (30 min) 0.838 (inactive).

B16: HC1499 (peptide)
chain: CATERLYVGGAGNASASA
On to B16, for which the “furin cleavage Z-score” value (7.5 min) was 0.0385 (inactive), the “furin cleavage Z-score” value (15 min) was 0.416 (inactive) and the “furin cleavage Z-score” value (30 min) is -0.694 (inactive).

B17: FS-2284 (peptide)
chain: CARPKRKVAPAGNASASA
B17: the “furin cleavage Z-score” value is 1.89 (7.5 min), 0.659 (inactive) (15 min) and 3.08 (30 min).

B18: FS-2216 (peptide)
chain: CARKRRLVAPAGNASASA
Regarding B18, the “furin cleavage Z-score” value was 3.99 (active) (7.5 min), 5.02 (active) (15 min) and 5.53 (active) (30 min).

B19: FS-2410 (peptide)
chain: CARALRLVDGAGNASASA
On to B19, for which the “furin cleavage Z-score” value is, setting by setting: (7.5 min) -0.828 (inactive); (15 min) -0.615 (inactive); (30 min) -0.629 (inactive).

B20: FS-941 (peptide)
chain: CALNPREKKDAGNASASA
In the case of B20, the “furin cleavage Z-score” value was -0.953 (inactive) (7.5 min), 0.314 (inactive) (15 min) and 0.019 (inactive) (30 min).

B21: FS-1733 (peptide)
chain: CARKRRQSEGAGNASASA
B21: the “furin cleavage Z-score” value is 10.4 (active) (7.5 min), 12.6 (active) (15 min) and 8.83 (active) (30 min).

B22: FS-91 (peptide)
chain: CASKSRIKKDAGNASASA
Regarding B22, the “furin cleavage Z-score” value reads like this: (7.5 min) 7.52 (active); (15 min) 6.56 (active); (30 min) 6.64 (active).
